# This is part of a sample that, as a whole, favours compounds with a hit. Of some 83,000 tested, about 20% had one in any assay.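 Values shown are percent growth following 48 h exposure of cells in 96-well plates to a single concentration of compound; below 10 was considered active.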 Unmarked numbers belong to inactive results. The source made the active and inactive calls.
# How the values were obtained:
# Assay in all cases: NCI-60 one-dose screen, 48 h (100 = growth as untreated, 0 = no growth, -100 = all killed)
# Settings in all cases: 10 µM unless noted
# DU-145 prostate = tested on: DU-145 prostate
# K-562 leukemia = tested on: K-562 leukemia
# MALME-3M melanoma = tested on: MALME-3M melanoma
# MDA-MB-231 breast = tested on: MDA-MB-231 breast
# RXF 393 renal = tested on: RXF 393 renal
# SF-268 CNS = tested on: SF-268 CNS
# SF-539 CNS = tested on: SF-539 CNS
# UACC-257 melanoma = tested on: UACC-257 melanoma
# M14 melanoma = tested on: M14 melanoma
# HCT-15 colon = tested on: HCT-15 colon
# HT29 colon = tested on: HT29 colon
# SNB-75 CNS = tested on: SNB-75 CNS
# SNB-19 CNS = tested on: SNB-19 CNS
# U251 CNS = tested on: U251 CNS
# PC-3 prostate = tested on: PC-3 prostate
# SK-MEL-5 melanoma = tested on: SK-MEL-5 melanoma
# UACC-62 melanoma = tested on: UACC-62 melanoma
# LOX IMVI melanoma = tested on: LOX IMVI melanoma
# SK-MEL-28 melanoma = tested on: SK-MEL-28 melanoma
Compound,growth (DU-145 prostate),growth (K-562 leukemia),growth (MALME-3M melanoma),growth (MDA-MB-231 breast),growth (RXF 393 renal),growth (SF-268 CNS),growth (SF-539 CNS),growth (UACC-257 melanoma),growth (M14 melanoma),growth (HCT-15 colon),growth (HT29 colon),growth (SNB-75 CNS),growth (SNB-19 CNS),growth (U251 CNS),growth (PC-3 prostate),growth (SK-MEL-5 melanoma),growth (UACC-62 melanoma),growth (LOX IMVI melanoma),growth (SK-MEL-28 melanoma)
O=NN(CC(=O)NNc1ccccc1)CC(=O)NNc1ccccc1,68.7%,11.8%,102%,58.7%,84.9%,59.7%,72%,95.4%,33.1%,33.7%,69.2%,90.8%,96.2%,78.8%,58.8%,90.5%,3.99% (active),7.04% (active),95.5%
CCOC(=O)c1sc2nc(-c3cc4ccccc4o3)cc(-c3ccc(Cl)cc3)c2c1N,99.6%,102%,88.5%,106%,124%,97.3%,120%,114%,112%,101%,105%,74.7%,101%,95.8%,77%,110%,66.8%,91.6%,108%
C=CCn1c(SCC(=O)Nc2ccc(C(=O)/C=C/c3ccccc3)cc2)nnc1-c1ccc(OC)c(OC)c1,89.6%,47.5%,105%,77.1%,85.7%,86%,92.1%,79.9%,73.6%,64.2%,80.1%,79.1%,76.4%,72.7%,67.8%,61.3%,72.1%,84.9%,97.6%
COc1cc(NC(C)CCCN)c2ncccc2c1Oc1ccc(Cl)cc1 (centres undefined),74.8%,52.2%,88.1%,42.4%,79.5%,77.5%,81.2%,88.5%,74.4%,84.5%,34.5%,78.7%,91%,72.7%,63.9%,81%,91.1%,39.9%,109%
Cc1ccc(/C=C/C(=N/N=C(N)N)c2ccccc2)cc1,2.48% (active),11.7%,40%,35.5%,-22.9% (active),36.7%,3.64% (active),54.5%,-24.4% (active),27.6%,4.56% (active),-0.425% (active),38.9%,13.4%,19%,11.3%,33.9%,30.8%,46.2%
CC1C2CCC(C2)C1COCCOCCO (centres undefined),114%,109%,107%,113%,116%,112%,96.7%,87.8%,112%,98.3%,102%,109%,123%,91.9%,101%,106%,104%,94.9%,109%
C/C(=N\NC(=S)Nc1ccccc1)c1ccccn1,57.5%,23.6%,31.3%,30.8%,12.2%,43.3%,19.6%,17.6%,24.1%,28.1%,34.4%,79.9%,43.5%,32.1%,31.6%,16.5%,16.4%,37.3%,59.8%
CCOC(=O)c1c(NC(=O)c2ccccc2)sc2c(O)c(CN(CC)CC)ccc12,-26.9% (active),7.52% (active),38.1%,1.41% (active),-27.4% (active),4.48% (active),6.42% (active),51%,14.4%,15.7%,2.28% (active),-26.2% (active),43.8%,1.72% (active),22.8%,-51.3% (active),21.2%,13.3%,40%
C=CCn1c(SCC(=O)Nc2ccc(/C(C)=N\O)cc2)nnc1-c1cc(-c2ccc(Cl)cc2)nc2ccccc12,48.5%,13.4%,71.7%,35%,47%,38.2%,15.8%,47.9%,20.4%,25.1%,24.7%,40.9%,49.4%,25.8%,22.9%,33.9%,25.5%,-66.6% (active),45.3%
COc1ccc(C2=CC(c3ccc(OC)cc3Br)N3C=CSC3=N2)cc1 (centres undefined),66.2%,9.34% (active),89.9%,75%,84.6%,77.1%,77.5%,80%,25.2%,27.5%,-6.33% (active),63.7%,62.3%,37.2%,50.4%,78.7%,71.2%,16.6%,84%
O=C(Nc1ccc(OS(=O)(=O)c2ccc(F)cc2)cc1)C12CC3CC(CC(C3)C1)C2,87.1%,27.5%,99.7%,59.2%,58.6%,78.4%,61%,65.3%,58.8%,42.3%,7.52% (active),101%,77.9%,84%,38%,28.3%,68%,61.6%,79.7%
CCn1c(CN2CCN(Cc3ccccc3)CC2)nc2cc(NC(=O)c3cccs3)ccc21,-57.7% (active),-27.5% (active),-72.8% (active),-90.6% (active),-92.4% (active),-88.3% (active),-69.8% (active),-80.1% (active),-64.6% (active),3.47% (active),-55.6% (active),-96.6% (active),-41.7% (active),-91.4% (active),-51.5% (active),-98.9% (active),-92.8% (active),-89.7% (active),-91.2% (active)
OC(c1cc2c(Cl)cc(Cl)cc2c2cc(C(F)(F)F)ccc12)C1CCCCN1 (centres undefined),-94.5% (active),-75.5% (active),-44% (active),-73% (active),-90.9% (active),-82.9% (active),-81.5% (active),-67.1% (active),-82.3% (active),-66.8% (active),-80.5% (active),-91% (active),-72.8% (active),-93% (active),-84% (active),8.25% (active),-72.4% (active),-66.2% (active),-75.4% (active)
CN(CCO)c1ccc(N2Cc3ccccc3OC3=C2C(=O)c2c(O)ccc(O)c2C3=O)cn1,-98.8% (active),-1.58% (active),-86.1% (active),-90.2% (active),-96.6% (active),-59.7% (active),-68.9% (active),-91.6% (active),-89% (active),-83.6% (active),-49% (active),-13.7% (active),6.43% (active),-24.8% (active),-14.8% (active),-94.9% (active),-88.3% (active),-86.6% (active),-83.4% (active)
COc1cccc(NC(=O)[C@H](C(C)C)n2c(=O)[nH]c3ccccc3c2=O)c1,107%,90.4%,104%,107%,109%,111%,102%,96.5%,107%,104%,101%,102%,117%,96.8%,95.1%,99.2%,107%,99.7%,114%
CCNC(=S)N(Cc1ccccc1)Cc1ccccc1,124%,100%,105%,116%,126%,116%,104%,98.7%,108%,111%,98.8%,103%,123%,96.4%,95.3%,101%,91.7%,112%,110%

# — PubChem BioAssay (NCI)
